Whole data set: some 68,000 sequences, median “fluorescence intensity (a.u.)” near 9,100, cut for the highest 2% near 16,000. The list comes from a sample in which the highest values are over-represented; it also holds similar and randomly drawn sequences.
Each sequence was assayed against OsWRKY34 (Oryza sativa, UniProt Q0JBA9 1-250) (assay: protein-binding microarray (RPBM); PBS, 2% BSA, 51.3 ng/ul salmon testes DNA, 50 uM zinc acetate, 200 nM TF, 25 C, 1 h; high values mean tight binding). Settings: protein: recombinant; tags: N-terminal polyhistidine and DsRed monomer fusion (pET32a); label: CyDye5-dUTP incorporated in the synthesized complementary strand; 3' TTTTT single-stranded linker to array surface; dsDNA, one strand shown.
Procedure, shortened: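 Binding signal is defined as the fluorescence intensity of each feature in arbitrary units, read on an Axon 4000B scanner. Transcription factors with N-terminal polyhistidine and DsRed fusions came from E. coli BL21-CodonPlus and were purified on Ni–NTA. They were incubated at 200 nM for 1 h at 25 °C on a custom Agilent array that had been made double-stranded with Cy5-dUTP, with 50 µM zinc acetate present, and the array was washed.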

OsWRKY34, sequence (Q0JBA9 entry or part of it): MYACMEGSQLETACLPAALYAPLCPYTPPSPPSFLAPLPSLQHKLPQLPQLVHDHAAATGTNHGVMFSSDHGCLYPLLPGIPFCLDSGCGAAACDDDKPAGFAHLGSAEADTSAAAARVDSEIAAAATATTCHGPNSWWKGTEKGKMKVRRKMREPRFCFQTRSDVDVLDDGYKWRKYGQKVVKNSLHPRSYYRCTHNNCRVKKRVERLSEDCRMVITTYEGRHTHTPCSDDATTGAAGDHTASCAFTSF

| Sequence | binding signal |
| --- | --- |
| AGAATGGTCTTATATGTTGTGTAGTGGTGTGTGGGCGTGTCGGAGTCACCTAGTGCAG | 8170 fluorescence intensity (a.u.) |
| GCTTCTGCTTCTTCTTGTTCTTGTTGCTGTTGGTAATACTCGGAGTCACCTAGTGCAG | 11000 fluorescence intensity (a.u.) |
| ATTTCTCTTGCCTATGTTTTCATTTTGCAATTATTTTTGTCGGAGTCACCTAGTGCAG | 10500 fluorescence intensity (a.u.) |
| TTATATTTTGGGACGGAGTATTACTTTGAATCCCTTTTCCCGGAGTCACCTAGTGCAG | 8280 fluorescence intensity (a.u.) |
| CGAATGGTCAAACATGTAGAAAAAAGTCAACGGTGTCATCCGGAGTCACCTAGTGCAG | 16900 fluorescence intensity (a.u.) |
| TATCCGTTCGCGTCCCCGCCCTCGCTTCGCCGCGGCAATGCGGAGTCACCTAGTGCAG | 9720 fluorescence intensity (a.u.) |
| AATCCCCGCACGCGTCTTTACTTCGCCTTCGTCTTTCCTCCGGAGTCACCTAGTGCAG | 9340 fluorescence intensity (a.u.) |
| TGGTCTTGCCTCTCGCTTAGCCTTTTTGTTGCCTTGTGCTCGGAGTCACCTAGTGCAG | 12300 fluorescence intensity (a.u.) |
| CTCCCTCTGTTTCAAAATATTTGACACTGTTGACTTTTTACGGAGTCACCTAGTGCAG | 11000 fluorescence intensity (a.u.) |
| TACTACCTCCGTTTTTAATAGATGACGCCGTTGACTTTTTCGGAGTCACCTAGTGCAG | 23700 fluorescence intensity (a.u.) |
| GTCCTTAACGACGTCGTTGACTTTTCACATAACATTATACCGGAGTCACCTAGTGCAG | 17300 fluorescence intensity (a.u.) |
| CGTGTCGGTGTCTCATCTCTCTCTCTCTTCCCATCCGCCGCGGAGTCACCTAGTGCAG | 8790 fluorescence intensity (a.u.) |
| CTTTCCGTCGCGTCTCGTCTTCTCATGGTTGCAACTCTCCCGGAGTCACCTAGTGCAG | 18100 fluorescence intensity (a.u.) |
| CTCTCTTCTTTTTATCTTATTCATATGTATTTATAGCTGACGGAGTCACCTAGTGCAG | 10500 fluorescence intensity (a.u.) |
| GTATGACTTCTCCGTTTTTATATTTGCACTAATTTTTTAACGGAGTCACCTAGTGCAG | 11200 fluorescence intensity (a.u.) |
| GGTGGGTGTTTTAATGTGACATGATATTTGTGGTTGGGTTCGGAGTCACCTAGTGCAG | 21700 fluorescence intensity (a.u.) |
| TTTTTTTGCTTTTTCACTATTTTTTTATTTTGACGGACGACGGAGTCACCTAGTGCAG | 9300 fluorescence intensity (a.u.) |
| GCGCCCACGAACCTTGTCTTCAAGCAATCCCACACTTCCTCGGAGTCACCTAGTGCAG | 9490 fluorescence intensity (a.u.) |
| GCCTATTCTTTTCGCCACCGCTATCGCCACACATCACGGACGGAGTCACCTAGTGCAG | 17500 fluorescence intensity (a.u.) |
| TTTATTCTCTGTTCCTCTTTTTTTCATATTCGTTTTTCACCGGAGTCACCTAGTGCAG | 13200 fluorescence intensity (a.u.) |
| AAGAATTTTGCTTTGGTTCAACCTTTTTTCTCTTCTTTCTCGGAGTCACCTAGTGCAG | 11300 fluorescence intensity (a.u.) |

| Sequence | binding signal |
| --- | --- |
| GGCAACCACGTAATTCCCTCCCTTTTCAGTTACTCATCAACGGAGTCACCTAGTGCAG | 9620 fluorescence intensity (a.u.) |
| ACCTCTAACCGCCACTAGTTTTTTATACTCTTCTCTATAGCGGAGTCACCTAGTGCAG | 8470 fluorescence intensity (a.u.) |
| TCTGTATTAGCGTTCGGTTGTTTTATTTGACTTTCCAAATCGGAGTCACCTAGTGCAG | 8360 fluorescence intensity (a.u.) |
| AGGGTGGGTTATATTTGAGCTGGTTAGCAAAAACTATAATCGGAGTCACCTAGTGCAG | 17900 fluorescence intensity (a.u.) |
| TGTTCTGGTTCGGATCTGAGCGGGTGTTGGGTGTTTTCAACGGAGTCACCTAGTGCAG | 9230 fluorescence intensity (a.u.) |
| CATCCCAAAATATTTGACGTCGTTGACTTTTTTAAAAGTGCGGAGTCACCTAGTGCAG | 18000 fluorescence intensity (a.u.) |
| TTTTTTTTTCCTTTTGCTGACATGCATTATGTTTTCTATTCGGAGTCACCTAGTGCAG | 10000 fluorescence intensity (a.u.) |
| GATTCATACAATTGTATGGTGTTAACATGGCGATTTTTTGCGGAGTCACCTAGTGCAG | 9120 fluorescence intensity (a.u.) |
| TTGACTTTTTCTCACATGTTTGACCATTCGTCTTATTCAACGGAGTCACCTAGTGCAG | 15400 fluorescence intensity (a.u.) |
| ACCTTTCCTTTCATCTCTTCCGCTGGTTTTGTGGGATATTCGGAGTCACCTAGTGCAG | 12800 fluorescence intensity (a.u.) |
| GTGGTTGATTTGACCTTTTACATTGTACAGATGGTATTGGCGGAGTCACCTAGTGCAG | 8480 fluorescence intensity (a.u.) |
| TTGGCGAGCGAGCTGTGTGGTGGTGGTGGTGGGTGAGTGGCGGAGTCACCTAGTGCAG | 13600 fluorescence intensity (a.u.) |
| TCAGCAATCTCTCTTTCTACTAGGGTCTCTTCTACCAGCGCGGAGTCACCTAGTGCAG | 8070 fluorescence intensity (a.u.) |
| ACCATTTGTTTGAGCTCCGGAACCTTTTCGCCGTCCTATGCGGAGTCACCTAGTGCAG | 8460 fluorescence intensity (a.u.) |
| ATGCCCATTTTGTAGCGTCGATTCTTGTTTCTGCTTGATTCGGAGTCACCTAGTGCAG | 10300 fluorescence intensity (a.u.) |
| AAAAAAATCTCGTTGTTACTGTCTATAGATCACTATATTACGGAGTCACCTAGTGCAG | 8570 fluorescence intensity (a.u.) |
| CGGGGAGGAGGGAGGAATAAATACGTCCTAGTCGATCAGCCGGAGTCACCTAGTGCAG | 8150 fluorescence intensity (a.u.) |
| GGATTTTCTTCCGATCTCGCTTCCACCTCGCCGCCTCGCCCGGAGTCACCTAGTGCAG | 9120 fluorescence intensity (a.u.) |
| CTGCGGGAGGACGGGTCCGGGGCGGGGTCCGGGTCGGTGCCGGAGTCACCTAGTGCAG | 9780 fluorescence intensity (a.u.) |
| CTCTGCTCAGTGCTGCTCACTGCCTCACTCACACTGTCACCGGAGTCACCTAGTGCAG | 11000 fluorescence intensity (a.u.) |
| CCCCTCGAGTCTGATCCTCCCACTACCAACGTCCACCGGCCGGAGTCACCTAGTGCAG | 9210 fluorescence intensity (a.u.) |
